This is an account of results in PubChem BioAssay.

Structures are written as SMILES. Activity calls are given as the source filed them. Unless noted, the rule behind the calls is not given here.

The test system of assay [1] is Wnt5a (protein binding on small-molecule microarray). Briefly: small molecules binding Wnt5a protein – biophysical, small-molecule microarray, 635/667 nm fluorescence, primary screen (AID 1142).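 Note: fluorescence read at 667 nm with signal to noise per printed feature.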 The conditions noted are these: 635 nm fluorescence, higher = more signal.
Assay [2] can be described thus: ATP-based viability of Huh7 replicon cells – cell-based, CellTiter-Glo luminescence, basal, 48 h, cytotoxicity control for HCV replication inhibitor project, primary screen (AID 1143).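 Note: Huh7 hepatoma cells carrying a hepatitis C replication reporter with no stimulus; test concentration not given here.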 The conditions noted are these: higher = more signal, called active from +8 up or from −8 down. (Replicon systems follow genome replication, usually without infectious particles.)
Assay [3] is described as follows: Pseudomonas biofilm growth suppression – PAO1 strain, BacTiter-Glo luminescence, LB-PBS, primary screen (AID 1144). Particulars: P. aeruginosa PAO1 biofilm, 12 h, higher = more signal.
Assay [4] can be described thus: basal CRE-LacZ reporter activity in PC12 – cell-based, unstimulated, primary screen (AID 1145). Particulars: no forskolin, luminescence, 4.5 h, higher = more signal, called active from +8 up or from −8 down.
A short description of assay [5]: forskolin-driven CRE-LacZ activity in PC12 – cell-based, CRE-LacZ reporter, forskolin-stimulated, primary screen (AID 1146).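 Note: PC12 cells with 6xCRE LacZ reporter stimulated by forskolin 10 µM; beta-galactosidase reporter signal reflecting CREB driven transcription.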 Particulars: luminescence, 4.5 h, higher = more signal, called active from +8 up or from −8 down.
Assay [6] addresses Streptavidin (Streptomyces avidinii) (UniProt P22629). Briefly: compounds binding control protein streptavidin – biophysical, small-molecule microarray, 635/667 nm fluorescence, artefact control for SMM compound annotation, primary screen (AID 1147).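 Note: signal reflects streptavidin binding to arrayed compounds as a control protein.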 The conditions noted are these: higher = more signal.
A short description of assay [7]: probe aInhba binding on compound microarray – biochemical, small-molecule microarray, 635/667 nm fluorescence, primary screen (AID 1148).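 Note: score merges 667nm spot fluorescence with signal-to-noise for antibody binding to printed compounds.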 The conditions noted are these: higher = more signal.
Assay [8] concerns the target Torsin-1A (Homo sapiens) (UniProt O14656). The experiment in a line: TOR1A wild-type binding on microarray – cell lysate, small-molecule microarray, lysate, 635/667 nm, primary screen (AID 1149). Particulars: COS7 hTOR1A-WT lysate, 635 nm fluorescence, higher = more signal.
Assay [9] has the same target. The experiment in a line: torsin A mutant lysate binding on microarrays – cell lysate, small-molecule microarray, COS7 lysate, 635/667 nm fluorescence, primary screen (AID 1150).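 Note: score pools 667 nm emission and signal to noise measuring lysate protein binding.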 Particulars: COS7 hTOR1A mutant lysate, 635 nm fluorescence, higher = more signal.
The test system of assay [10] is Sonic hedgehog protein (Shh). Briefly: Sonic hedgehog microarray binding compounds – biochemical, small-molecule microarray, 635/667 nm fluorescence, primary screen (AID 1151).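 Note: Shh protein binding to compounds spotted on small-molecule microarray slides; score combines spot fluorescence intensity with signal-to-noise across triplicate slides.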 Particulars: 635 nm fluorescence, higher = more signal.

Streptavidin (Streptomyces avidinii), sequence (P22629 whole entry, looked up): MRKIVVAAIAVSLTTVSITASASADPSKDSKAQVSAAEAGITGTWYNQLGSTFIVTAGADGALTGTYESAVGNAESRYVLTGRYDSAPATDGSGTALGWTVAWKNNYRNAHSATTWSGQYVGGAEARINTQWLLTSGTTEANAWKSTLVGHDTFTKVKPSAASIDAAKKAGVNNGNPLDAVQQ
Torsin-1A (Homo sapiens), sequence (O14656 whole entry, looked up): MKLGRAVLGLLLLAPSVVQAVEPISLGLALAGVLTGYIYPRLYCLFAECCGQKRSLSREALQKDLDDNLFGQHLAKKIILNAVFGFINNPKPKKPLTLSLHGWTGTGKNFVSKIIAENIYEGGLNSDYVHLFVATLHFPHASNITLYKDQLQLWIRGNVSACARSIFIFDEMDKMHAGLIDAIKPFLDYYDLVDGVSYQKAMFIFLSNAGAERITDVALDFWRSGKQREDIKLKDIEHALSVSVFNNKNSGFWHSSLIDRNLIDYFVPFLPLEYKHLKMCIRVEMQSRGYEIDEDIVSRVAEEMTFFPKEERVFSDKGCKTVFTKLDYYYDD

`Cc1ccc(C(C)CC(O)C2C=CC3C(=O)N(C)C(=O)C3N2Nc2ccccc2)o1` (stereo not given): the composite z-score is 0.342 in assay [1]; 0.0989 in [6]; 0.0588 in assay [7]; 0.371 in the assay with Torsin-1A (Homo sapiens) [8]; -0.139 with Torsin-1A (Homo sapiens) [9]; 1.08 in [10]. Besides, the z-score in assay [2] is -0.206 (inactive); in [3] it was -0.368 (inactive); in assay [4], 0.25 (inactive); in assay [5], 0.471 (inactive).

Regarding `O=C1C2C=CC(C(O)c3ccc([N+](=O)[O-])cc3)N(Nc3ccccc3F)C2C(=O)N1c1ccccc1` (stereo not given), the composite z-score in assay [1] was 0.164; in [6], 0.428; in assay [7], 0.0028; in the assay with Torsin-1A (Homo sapiens) [8], 0.16; with Torsin-1A (Homo sapiens) [9] it was 0.52; in assay [10], -0.449. Further, the z-score in [2] was -0.631 (inactive); in assay [3], -0.242 (inactive); in assay [4], 0.743 (inactive); in assay [5] it was 0.402 (inactive).

Consider `CN(C)C(=O)[C@]1(Cc2ccccc2)N=C(c2ccc(OCCCO)cc2)O[C@@H]1c1ccccc1CN=[N+]=[N-]`, for which the composite z-score came out at 0.552 in assay [1]; 1.34 in assay [6]; 0.136 in assay [7]; 1.12 with Torsin-1A (Homo sapiens) [8]; 0.737 with Torsin-1A (Homo sapiens) [9]; 0.0325 in assay [10]. Further, the z-score in [2] was -3.95 (inactive); in [3], -0.754 (inactive); in [4], -0.655 (inactive); in assay [5], 2.45 (inactive).

Take `O=C1[C@@H]2[C@@H](CC(COc3ccccc3)=C([C@H](O)CCc3ccccc3)[C@@H]2CO)C(=O)N1Cc1ccccc1`: the composite z-score in [1] is -0.0252; in assay [6], 0.541; in assay [7], -0.274; with Torsin-1A (Homo sapiens) [8], -0.19; with Torsin-1A (Homo sapiens) [9], 0.167; in assay [10], 0.801. Besides, the z-score in assay [2] was -2.37 (inactive); in [3], -0.423 (inactive); in [4], 4.74 (inactive); in assay [5] it was 0.831 (inactive).

Turning to `O=C1O[C@@H](c2ccccc2)[C@@H](c2ccccc2)N2[C@@H](c3ccc(OCCO)cc3)[C@]3(C(=O)Nc4ccc(C#CC5(O)CCCCCC5)cc43)[C@@H](C(=O)O)[C@H]12`, the composite z-score in assay [1] was 0.213; in [6], 0.351; in [7] it was -0.0695; in the assay with Torsin-1A (Homo sapiens) [8] it was 0.562; in the assay with Torsin-1A (Homo sapiens) [9] it was 0.695; in [10], 0.633. Also, the z-score was -0.72 (inactive) in assay [2], -0.448 (inactive) in assay [3], -0.0246 (inactive) in assay [4] and 0.371 (inactive) in [5].

Turning to `CC(C)C[C@H]1NC(=O)C([C@@H](C)OCc2ccccc2)NC(=O)[C@@]23C(=O)N[C@@H](Cc4ccccc4)C2[C@H](C)[C@@]2(C)O[C@H]2C3/C=C/C/C=C\CNC1=O` (stereo not given in full), the composite z-score in [1] was 0.0872; in assay [6], 0.0874; in assay [7] it was 0.242; with Torsin-1A (Homo sapiens) [8], -0.125; with Torsin-1A (Homo sapiens) [9], 0.519; in assay [10], 1.62. Also, the z-score is -1.63 (inactive) in assay [2], 0.727 (inactive) in assay [3], 0.839 (inactive) in assay [4] and -0.566 (inactive) in [5].

As for `CCCc1cc2c(n1CCc1ccc(Cl)cc1)C(C)C1CN(C(=O)c3ccccc3)C(C)(C(=O)OC)C21` (stereo not given), the composite z-score was 0.689 in assay [1]; 1.93 in [6]; -0.0736 in assay [7]; -0.103 in the assay with Torsin-1A (Homo sapiens) [8]; 0.947 in the assay with Torsin-1A (Homo sapiens) [9]; -0.264 in assay [10]. For the same compound, the z-score was -3.68 (inactive) in [2], 0.188 (inactive) in assay [3], 1.16 (inactive) in assay [4] and 4.57 (inactive) in assay [5].

`CC1CC/C=C\[C@H]2OC34C=CCN(c5ccc6ccccc6c5)C(=O)[C@H]3N(C(C)CO)C(=O)[C@@H]4C2C(=O)O1` (stereo not given in full): the composite z-score in assay [1] is -0.786; in assay [6], -0.926; in assay [7] it was -0.0933; in the assay with Torsin-1A (Homo sapiens) [8], -0.538; with Torsin-1A (Homo sapiens) [9], -1.15; in assay [10], -0.254. In addition, the z-score in assay [2] was -0.0174 (inactive); in assay [3], 0.282 (inactive); in [4], -0.0899 (inactive); in assay [5], -0.0752 (inactive).

With `CC(C)(C)OC(=O)CC[C@]1(C(=O)NCC(O)CO)N=C(c2ccc(OCCCO)cc2)O[C@H]1c1ccccc1N=[N+]=[N-]` (stereo not given in full), the composite z-score in [1] is 0.112; in [6], 1.38; in assay [7] it was 0.32; in the assay with Torsin-1A (Homo sapiens) [8] it was 0.172; with Torsin-1A (Homo sapiens) [9], 0.565; in assay [10], 0.0555. Besides, the z-score is -1.01 (inactive) in assay [2], -0.00253 (inactive) in assay [3], -0.0808 (inactive) in [4] and -1.48 (inactive) in [5].

Take `CCCNC(=O)[C@@]1(Sc2ccc(C)cc2)CC(=O)N(Cc2ccccc2Cl)[C@@H]1c1ccc(CO)cc1I`: the composite z-score in assay [1] was -0.618; in assay [6] it was -0.255; in assay [7] it was 0.216; with Torsin-1A (Homo sapiens) [8], -1.61; in the assay with Torsin-1A (Homo sapiens) [9], -1.42; in [10], -0.537. In addition, the z-score is -1.23 (inactive) in assay [2], 0.0611 (inactive) in [3], 0.479 (inactive) in assay [4] and 1.44 (inactive) in assay [5].

Take `COC(=O)[C@@]1(Cc2ccccc2)N=C(c2ccc(OCCCO)cc2)O[C@H]1c1ccccc1CN=[N+]=[N-]`: the composite z-score in [1] was 0.289; in [6], -0.12; in assay [7], 0.0227; in the assay with Torsin-1A (Homo sapiens) [8], 0.009; with Torsin-1A (Homo sapiens) [9], 0.668; in assay [10] it was 1.88. Further, the z-score in assay [2] is -5.03 (inactive); in assay [3], -0.621 (inactive); in assay [4], -0.435 (inactive); in assay [5], -1.97 (inactive).

For the compound `NC(=O)NCC#Cc1ccc2c(c1)[C@]1(C(=O)N2)[C@H](c2ccc(OCCO)cc2)N2[C@H](c3ccccc3)[C@H](c3ccccc3)OC(=O)[C@H]2[C@@H]1C(=O)O`, the composite z-score in assay [1] was -0.129; in assay [6] it was -0.204; in [7], -0.128; in the assay with Torsin-1A (Homo sapiens) [8] it was -0.101; in the assay with Torsin-1A (Homo sapiens) [9], 0.141; in assay [10], -0.501. In addition, the z-score in [2] was -4.1 (inactive); in [3], -0.626 (inactive); in assay [4], 0.155 (inactive); in [5], -0.719 (inactive).

In the case of `COC(=O)[C@@]1(Cc2ccc(OC)cc2)[C@H]2c3cc(C(=O)N(C)C)[nH]c3C[C@H]2CN1C(=O)c1ccccc1`, the composite z-score in assay [1] is 0.117; in assay [6], 0.226; in assay [7] it was -0.0645; with Torsin-1A (Homo sapiens) [8], -0.209; with Torsin-1A (Homo sapiens) [9], -0.369; in [10], -0.814. In addition, the z-score in assay [2] was 0.244 (inactive); in [3], 0.857 (inactive); in [4], 0.383 (inactive); in assay [5], -0.289 (inactive).

`COCCOC(=O)N1C(=O)[C@@]2(c3cc(C#CC4(O)CCCCCC4)ccc31)[C@H](c1ccc(O)cc1)N1[C@H](c3ccccc3)[C@H](c3ccccc3)OC(=O)[C@H]1[C@@H]2C(=O)N1CCCCCCC1`: the composite z-score in assay [1] is 0.357; in assay [6], -0.215; in assay [7], -0.0631; in the assay with Torsin-1A (Homo sapiens) [8] it was 0.123; in the assay with Torsin-1A (Homo sapiens) [9], 0.275; in [10] it was 1.09. Moreover, the z-score in [2] was -0.844 (inactive); in assay [3], 0.887 (inactive); in [4], 0.484 (inactive); in [5], -0.125 (inactive).

As for `COc1cc(C(O)C2C=CC3C(=O)N(c4ccccc4)C(=O)C3N2Nc2ccccc2)cc(OC)c1OC` (stereo not given), the composite z-score is 0.575 in assay [1]; 1.39 in assay [6]; 0.38 in [7]; -0.327 with Torsin-1A (Homo sapiens) [8]; -0.0996 with Torsin-1A (Homo sapiens) [9]; -0.277 in assay [10]. For the same compound, the z-score in assay [2] is -0.685 (inactive); in assay [3] it was -0.983 (inactive); in assay [4] it was -0.322 (inactive); in [5], 0.226 (inactive).
